aSyn 5UTR act – Activators working through SNCA 5'UTR binding (MLPCN). alpha-synuclein 5'UTR reporter, activators screen. activity score, % (tested at 7.5 µM), hits read low. 300,000 tested, 7.1% active. AID 1814; in the data active = activity score below about -60%
Each line names hits and unclear results; the compound was inactive in the other large screens. These entries were drawn from the full list.

O=C(Nc1ccc2oc(-c3ccccc3)nc2c1)C1CCCO1 (configuration not stated)	aSyn 5UTR act -161.9
O=C1N=c2ccccc2=C1c1sc(Nc2cccc(O)c2)nc1O	aSyn 5UTR act -90
COc1ccccc1C(=O)Nc1nc2cc3c(cc2s1)OCCO3	aSyn 5UTR act -64
COc1ccc(N=C2O/C(=C/c3sc(=S)n(CC4CCCO4)c3O)N=C2C#N)cc1 (configuration not stated)	aSyn 5UTR act -101
COc1ccc(C(=O)/C=C/c2cn(CC(O)CN3CCN(C)CC3)c3ccccc23)cc1OC (configuration not stated)	aSyn 5UTR act -62
COc1ccc(Oc2nnc(C)c3ccccc23)cc1	aSyn 5UTR act -175.2
CC(NC(=O)c1sc2ccccc2c1Cl)C1CCCO1 (configuration not stated)	aSyn 5UTR act -65.4
CCOC(=O)N1CCC(NC(=O)c2ccc3c(c2)sc2nc(-c4ccc(OC)cc4)cn23)CC1	aSyn 5UTR act -98.2
Nc1ccccc1C#Cc1ccccc1	aSyn 5UTR act -162
O=C(NC1CCCCCCC1)c1ccccc1O	aSyn 5UTR act -175
COc1ccc(NC(=O)Nc2cc(C)ccc2F)cc1	aSyn 5UTR act -163.7
Cc1nc(S(=O)(=O)N(C)c2ccccc2)c(C#N)c(C)c1Cl	aSyn 5UTR act -77
COc1ccc(S(=O)(=O)Nc2ccc(O)c3ccccc23)cc1	aSyn 5UTR act -68
O=C(CSc1nc2ccccc2[nH]1)c1ccc(Cl)s1	aSyn 5UTR act -113
Cc1ccc(C(=O)Nc2ncccc2O)o1	aSyn 5UTR act -84
Oc1c(Cl)cc(Cl)cc1C=Nc1cc(C(F)(F)F)ccc1N1CCc2ccccc2C1	aSyn 5UTR act -98
COc1cc(CN2CCCCC2)ccc1OCc1ccccc1	aSyn 5UTR act -65
CCCC(=NCCc1c(C)[nH]c2ccccc12)C1=C(O)CC(c2ccccc2)CC1=O (configuration not stated)	none
COc1ccc(C2=Nn3c(nnc3-c3ccccc3)SC2)cc1OC	none
Cc1nc2c3cnn(-c4ccc(C)c(C)c4)c3ncn2n1	aSyn 5UTR act -191
O=C(N/N=C/C=C/c1ccc([N+](=O)[O-])cc1)c1cccs1	aSyn 5UTR act -77
Cc1ccccc1OCc1nc2ccccc2c(=O)n1N	aSyn 5UTR act -113.0
CCC(C)NC(=O)c1cc(Sc2nnc(C)s2)nc2ccccc12 (configuration not stated)	aSyn 5UTR act -67
Cc1csc2ncc(C(=O)Nc3cccc(C(F)(F)F)c3)c(=O)n12	aSyn 5UTR act -128
Cc1ncoc1C(=O)Nc1ccc(Oc2ccccc2)cc1	aSyn 5UTR act -104
Cc1ccsc1CN(C)C(=O)CCc1nnc(COc2ccccc2)o1	aSyn 5UTR act -62
O=C(Nc1ccc(NC(=O)C2CC2)nc1)c1ccccc1F	aSyn 5UTR act -95
O=C(/C=C/c1cccc(Oc2ccccc2)c1)N1CCOCC1	aSyn 5UTR act -94.6
CCN1CCN(c2ccc(NC(=O)c3ccc4c(c3)[nH]c(=O)n4Cc3ccc(F)cc3)cc2)CC1	aSyn 5UTR act -67.6
COc1cc(NC(=O)C(C)C)ccc1NC(=O)c1cc2ccccc2o1	aSyn 5UTR act -166
Cc1sc(NC(=O)CCCC(=O)O)c(C(N)=O)c1-c1ccccc1	none
COc1ccccc1NC(=O)Nc1ccc(-n2ccc(C(F)(F)F)n2)cc1	aSyn 5UTR act -212
O=C(Nc1nnc(-c2ccc(F)cc2)s1)c1ccco1	aSyn 5UTR act -121
Cc1nc(-c2ccc([N+](=O)[O-])cc2)nc2[nH]ccc(=O)c12	aSyn 5UTR act -202
O=C(N/N=C/c1sc(N2CCOCC2)nc1-c1ccccc1)c1cccc(S(=O)(=O)N2CCOCC2)c1	none
Cc1noc(N)c1C(=O)Nc1ccc(C(C)(C)C)cc1	aSyn 5UTR act -106
N=C1/C(=C/c2ccc(OCc3ccccc3)cc2)C(=O)N=C2SC(CC(=O)N3CCOCC3)=NN12	aSyn 5UTR act -95.1
CCOC(=O)c1ccc(N/C=C\C(=O)c2cccc(OC)c2)cc1	aSyn 5UTR act -131
COc1ccc(N=Cc2c(O)[nH]c3ccccc23)cc1	aSyn 5UTR act -144
O=C(COc1ccc2ccccc2c1Br)NC(=S)Nc1cccc(CO)c1	aSyn 5UTR act -66
CCNC(=O)COc1ccc(-c2ccccc2)cc1	aSyn 5UTR act -115.8
CCOc1ccc(C(=O)N2CCc3ccccc32)cc1	aSyn 5UTR act -104
CSc1nc2ccc(NC(=O)c3cc4ccccc4o3)cc2s1	aSyn 5UTR act -126
Nc1nc(CCOc2ccc(F)cc2)cs1	aSyn 5UTR act -112
CC(C)C(=O)Nc1cccc(NC(=O)c2cc3ccccc3o2)c1	aSyn 5UTR act -108.3
CCOCCn1c(COc2ccc(C)cc2)nc2ccccc21	aSyn 5UTR act -118
O=C(Nc1nc(-c2ccc(-c3ccccc3)cc2)cs1)C1CCCO1 (configuration not stated)	aSyn 5UTR act -65
C/C(=N/NC(=O)C(O)(c1ccccc1)c1ccccc1)c1ccc([N+](=O)[O-])o1	aSyn 5UTR act -66
Cc1ccc(-c2nc(C#N)c(NCc3ccco3)o2)cc1	aSyn 5UTR act -145.1
COc1ccc(C(=O)/C=C/Nc2cccc(C)n2)cc1OC	aSyn 5UTR act -194.9
Nc1nc(SCC(=O)Nc2ccc(OCc3ccccc3)cc2)n[nH]1	aSyn 5UTR act -84.5
Cc1cccc(C(=O)O/N=C(\N)c2ccccn2)c1	none

Screens deposited in PubChem BioAssay by Broad Institute.
